aDG glyco up = alpha-DG glycosylation activation; AID 624168; Pro5-aDG cells, alpha-DG glycosylation AlphaScreen (IIH6); 0% Pro5, 100% B10-LARGE cell signal; 360,000 tested, 0.22% active; activation, % at 10 µM;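 active = activation of at least 8% versus controls, or a plate z-score of at least 8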;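 also: Pro5 are CHO cells carrying HIG-tagged alpha-DG that lacks glycosylation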
beta cell repl = inducers of beta-cell replication in MIN6 cells | proliferation, % at 10 µM | MIN6 cells proliferation, ATPlite luminescence, 48 h; cells starved in 0.2% serum; 100% = growth in 10% serum | 330,000 tested, 0.29% active;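 active = compounds whose signal lies at least 3.5 SD above the mean of all wells on their plate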;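 also: 0% = DMSO-treated cells in low-serum medium and 100% = 10% serum control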
Calpain2 inh = blocks pig calpain II enzyme activity | purified calpain II, fluorogenic peptide substrate, 30 min | inhibition, % at 16 µM | 220,000 tested, 0.37% active;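 active = inhibition above about 50%, limit read from the data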
H9c2 protect = myocardial damage modulation in H9c2 cells | H9c2 cardiomyocytes, H2O2 injury protection, ATPLite, 2 h | protection from H2O2 cell death, % at 20 µM | 360,000 tested, 0.63% active | AID 588492;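 active = compounds giving at least 50% protection of heart cells from peroxide-induced death in the single-dose screen, raw or plate-pattern-corrected value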;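 also: 0% = DMSO wells with peroxide and 100% = DMSO wells without peroxide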
FAS-TE inh = blocks the thioesterase domain of human fatty acid synthase | P49327 | recombinant FAS-TE, OMFH fluorogenic substrate, fluorescence endpoint | inhibition, % at 15 µM | 360,000 tested, 0.67% active;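 active = compounds whose normalised, plate-corrected inhibition of enzyme fluorescence in the single-dose primary screen is 50% or more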;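 also: 0% = DMSO with enzyme and 100% = substrate without enzyme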
H9c2 TAG inh = reduces triacylglycerol accumulation in H9c2 cells; Nile Red lipid (TAG) fluorescence; cells loaded with 200 µM oleic acid; inhibition, % at 12.5 µM; 230,000 tested, 0.66% active;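 active = pattern-corrected inhibition of lipid staining of at least 50% with the nuclear-stain viability signal not falling by more than 50%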;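 also: 0% = DMSO wells and 100% = triacsin C control wells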
Starred values were filed as active, the others as inactive; x = not tested or not shown. An excerpt weighted towards active compounds, which were near 2.3% of everything screened.

SMILES	aDG glyco up	beta cell repl	Calpain2 inh	H9c2 protect	FAS-TE inh	H9c2 TAG inh
CCN(CC)C(=O)c1ccc(-c2nnc(Nc3ccc(O)cc3)c3ccccc23)cc1	0	-4	x	59*	-2	x
Cc1nc2ccccc2c(=O)n1/N=C/c1c(O)ccc2ccccc12	0	0	-13	74*	10	-11
COc1ccc(NC(=O)CN(C)C(=O)Cc2n[nH]c(=O)c3ccccc23)cc1	0	3	x	61*	-1	-13
CN(C)S(=O)(=O)c1cccc(NC(=O)COC(=O)c2ccc([N+](=O)[O-])o2)c1	0	0	-59	102*	-10	x
Cc1oc2c(c1C(=O)NCc1cccnc1)C(=O)c1ccccc1C2=O	x	-6	-12	x	x	x
CCC(C)C(=O)Nc1nc(C)c(-c2csc(Nc3cc(OC)ccc3OC)n2)s1 (centres undefined)	1	-8	-31	-7	23	25
CC(=O)NC(c1cc(Cl)c2cccnc2c1O)C1CC1 (centres undefined)	0	-7	x	60*	8	50*
CCOC(=O)C1CCCN(C(=O)CCc2nnc(-c3ccc(C(C)=O)s3)o2)C1 (centres undefined)	0	0	x	-1	1	x
CC(C)(O)/C=C/C[C@](C)(O)C1CC[C@]2(C)C1[C@H](O[C@H]1O[C@@H](CO)[C@H](O)[C@@H](O)[C@@H]1O)CC1[C@@]3(C)CC[C@H](O)C(C)(C)C3[C@@H](O)C[C@]12C (some centres undefined)	0	0	x	1	-10	1
C=CCC1(CC=C)CCCN1C(=O)C1CCC(=O)N(Cc2ccc(Cl)cc2)C1 (centres undefined)	0	x	x	-7	10	-19
Cc1ccc(-c2n[nH]c(=O)c3ccccc23)cc1S(N)(=O)=O	0	0	x	57*	-5	x
O=C(c1ccc(Oc2ccccc2)cc1)c1nc2c(n1O)CCCC2	0	-6	75*	-1	-9	x
CCOc1ccc(S(=O)(=O)Nc2cc(SCC(=O)O)c(O)c3ccccc23)cc1	3.9*	x	x	-17	3	x
CCOc1ccc(NC(=O)Cc2ccc(S(=O)(=O)N3CCCCC3)cc2)cc1OCC	0	-1	x	-4	14	18
CC(C)N1C(=O)CCC1C(=O)NCc1ccc(F)cc1Cl (centres undefined)	0	-3	x	-6	-2	x
COc1cccc(/C=N/NC(=O)c2oc3nc(-c4ccccc4)cc(-c4ccco4)c3c2N)c1	0	0	-95	56*	-2	3
O=C(Nc1ccc(F)c(Cl)c1)c1ccc2nc([C@@H]3O[C@H](CO)[C@H](O)[C@H](O)[C@H]3O)[nH]c2c1	0	x	x	1	-2	8
O=C(CSc1ccccn1)Nc1ccc(Cl)c([N+](=O)[O-])c1	0	-1	17	4	8	6
Cc1nc2sccn2c(=O)c1S(=O)(=O)NC(C)c1ccccc1 (centres undefined)	0	-1	x	14	-6	-3
Cc1ccc(C(C)C)c(OCc2ccc(C(=O)N/N=C/c3ccc(O)cc3O)cc2)c1	1	x	-12	57*	14	x
O=C1NC(Cc2ccccc2)c2nc3ccc(Cl)cc3c(=O)n2-c2ccc(Cl)cc21 (centres undefined)	x	4	x	x	x	x
O=C(N/N=C/c1c(O)ccc2ccccc12)C(=O)N1CCCC1	2	x	x	52*	1	-11
CCOC(=O)Cc1csc(NC(=O)Nc2ccc(OC(F)(F)F)cc2)n1	2	0	-16	-16	-3	-20
CC(Oc1ccc(F)cc1)C(=O)Nc1nc(-c2ccccn2)cs1 (centres undefined)	3	-7	x	67*	3	-67
COc1cccc(NC(=O)NC2(C(F)(F)F)Oc3ccccc3O2)c1	0	-6	-17	75*	14	26
COc1cc(NC(=O)c2cccc3c(-c4cnn(C)c4)coc23)cc(OC)c1OC	0	x	x	64*	-9	-9
Cn1cc(C(=O)Nc2ccc(Cl)c(Cl)c2)cn1	0	-1	x	-4	1	10
O=C(N/N=C/c1cccc2nccnc12)c1ccccc1O	0	-4	10	12	1	24
CCCCNC(=O)C1CCC(CNS(=O)(=O)c2c(C)cc(C)cc2C)CC1 (centres undefined)	0	-4	x	-4	-6	x
CCC(CO)Oc1cc(NCc2ccc(C(C)(C)C)cc2)c2ncn(C(C)C)c2c1 (centres undefined)	5.2*	-6	x	-21	8	0

Screens: PubChem BioAssay, several laboratories
